Test results published in paper PMC8384837, “Expanding the binding specificity for RNA recognition by a PUF domain”.

How the values were obtained:
Assay in all cases: yeast three-hybrid, YBZ-1, SC-Leu-His + 0.5 mM 3-AT, 4 days
Settings in all cases: tags: N-Gal4 AD-HA kept; label: inside an RPR1-promoter hybrid RNA with tandem MS2 sites; ssRNA
PUM1 PUF domain R1-RAQ = PUM1 PUF domain R1-RAQ (Homo sapiens, UniProt Q14671 828-1176, S863R;R864A)
Outline: (§1)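 Sequencing with Illumina followed PCR amplification of the repeat regions from transformants grown four days on SC-Leu (input) or SC-Leu-His + 0.5 mM 3-AT (selection). The transformants were strain YBZ-1 with a LexA–MS2 coat fusion and a HIS3 reporter, carrying Pumilio-1 PUF domain libraries and matching RNA elements. The interaction score is the log change in variant frequency from input to selection, computed in log2 with a pseudocount of 1 for absent variants.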

PUM1 PUF domain R5-KGG = PUM1 PUF domain R5-KGG (Homo sapiens, UniProt Q14671 828-1176, C1007K;R1008G;Q1011G)
Outline: as §1

PUM1 PUF domain R8-TWN = PUM1 PUF domain R8-TWN (Homo sapiens, UniProt Q14671 828-1176, N1122T;Y1123W;Q1126N)
Outline: as §1

PUM1 PUF domain R8-RFN = PUM1 PUF domain R8-RFN (Homo sapiens, UniProt Q14671 828-1176, N1122R;Y1123F;Q1126N)
Outline: as §1

PUM1 PUF domain R1-KVE = PUM1 PUF domain R1-KVE (Homo sapiens, UniProt Q14671 828-1176, S863K;R864V;Q867E)
Outline: as §1

PUM1 PUF domain R1-VWK = PUM1 PUF domain R1-VWK (Homo sapiens, UniProt Q14671 828-1176, S863V;R864W;Q867K)
Outline: as §1

PUM1 PUF domain R1-NIS = PUM1 PUF domain R1-NIS (Homo sapiens, UniProt Q14671 828-1176, S863N;R864I;Q867S)
Outline: as §1

PUM1 PUF domain R4-NFQ = PUM1 PUF domain R4-NFQ (Homo sapiens, UniProt Q14671 828-1176, H972F)
Outline: as §1

PUM1 PUF domain R3-FFA = PUM1 PUF domain R3-FFA (Homo sapiens, UniProt Q14671 828-1176, C935F;R936F;Q939A)
Outline: as §1

PUM1 PUF domain R3-LRM = PUM1 PUF domain R3-LRM (Homo sapiens, UniProt Q14671 828-1176, C935L;Q939M)
Outline: as §1

PUM1 PUF domain R1-RAQ, sequence (Q14671 828-1176 S863R/R864A): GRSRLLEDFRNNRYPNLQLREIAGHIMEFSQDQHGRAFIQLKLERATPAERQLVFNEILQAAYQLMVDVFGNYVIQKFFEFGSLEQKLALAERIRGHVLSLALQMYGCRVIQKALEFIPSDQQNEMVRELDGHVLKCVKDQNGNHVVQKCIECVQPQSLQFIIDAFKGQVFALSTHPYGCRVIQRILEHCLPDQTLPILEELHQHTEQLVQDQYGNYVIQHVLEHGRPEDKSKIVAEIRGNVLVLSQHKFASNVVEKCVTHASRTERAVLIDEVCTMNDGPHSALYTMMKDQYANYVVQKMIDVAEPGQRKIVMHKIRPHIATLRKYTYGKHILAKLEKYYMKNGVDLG
PUM1 PUF domain R3-FFA, sequence (Q14671 828-1176 C935F/R936F/Q939A): as the sequence (Q14671 828-1176 S863R/R864A) above, with R36S, A37R, C108F, R109F, Q112A counted along it
PUM1 PUF domain R1-KVE, sequence (Q14671 828-1176 S863K/R864V/Q867E): as the sequence (Q14671 828-1176 S863R/R864A) above, with R36K, A37V, Q40E counted along it
PUM1 PUF domain R5-KGG, sequence (Q14671 828-1176 C1007K/R1008G/Q1011G): as the sequence (Q14671 828-1176 S863R/R864A) above, with R36S, A37R, C180K, R181G, Q184G counted along it
PUM1 PUF domain R8-RFN, sequence (Q14671 828-1176 N1122R/Y1123F/Q1126N): as the sequence (Q14671 828-1176 S863R/R864A) above, with R36S, A37R, N295R, Y296F, Q299N counted along it
PUM1 PUF domain R1-NIS, sequence (Q14671 828-1176 S863N/R864I/Q867S): as the sequence (Q14671 828-1176 S863R/R864A) above, with R36N, A37I, Q40S counted along it
PUM1 PUF domain R8-TWN, sequence (Q14671 828-1176 N1122T/Y1123W/Q1126N): as the sequence (Q14671 828-1176 S863R/R864A) above, with R36S, A37R, N295T, Y296W, Q299N counted along it
PUM1 PUF domain R1-VWK, sequence (Q14671 828-1176 S863V/R864W/Q867K): as the sequence (Q14671 828-1176 S863R/R864A) above, with R36V, A37W, Q40K counted along it
PUM1 PUF domain R3-LRM, sequence (Q14671 828-1176 C935L/Q939M): as the sequence (Q14671 828-1176 S863R/R864A) above, with R36S, A37R, C108L, Q112M counted along it
PUM1 PUF domain R4-NFQ, sequence (Q14671 828-1176 H972F): as the sequence (Q14671 828-1176 S863R/R864A) above, with R36S, A37R, H145F counted along it

## GGCUAGAACUAGUGGAUCCCCCGGCGCCCGGCGGCUCGAGCCCGGGUAAGUGUAAAUGGUCUGCAUGCCGCCGGGCGCCAUGCCUGCAGGUCGACUCUAGAAAACAUG
PUM1 PUF domain R1-RAQ
  binding signal: 1.23 log2 enrichment (interaction score)

## GGCUAGAACUAGUGGAUCCCCCGGCGCCCGGCGGCUCGAGCCCGGGUAAGUGUCAAUAGUCUGCAUGCCGCCGGGCGCCAUGCCUGCAGGUCGACUCUAGAAAACAUG
PUM1 PUF domain R5-KGG
  binding signal: 2.89 log2 enrichment (interaction score)

## GGCUAGAACUAGUGGAUCCCCCGGCGCCCGGCGGCUCGAGCCCGGGUAAGCGUAAAUAGUCUGCAUGCCGCCGGGCGCCAUGCCUGCAGGUCGACUCUAGAAAACAUG
PUM1 PUF domain R8-TWN
  binding signal: 2.51 log2 enrichment (interaction score)
PUM1 PUF domain R8-RFN
  binding signal: 2.57 log2 enrichment (interaction score)

## GGCUAGAACUAGUGGAUCCCCCGGCGCCCGGCGGCUCGAGCCCGGGUAAGUGUAAAUCGUCUGCAUGCCGCCGGGCGCCAUGCCUGCAGGUCGACUCUAGAAAACAUG
PUM1 PUF domain R1-RAQ
  binding signal: 2.93 log2 enrichment (interaction score)
PUM1 PUF domain R1-KVE
  binding signal: 3.75 log2 enrichment (interaction score)

## GGCUAGAACUAGUGGAUCCCCCGGCGCCCGGCGGCUCGAGCCCGGGUAAGUGUAAAUUGUCUGCAUGCCGCCGGGCGCCAUGCCUGCAGGUCGACUCUAGAAAACAUG
PUM1 PUF domain R1-RAQ
  binding signal: 2.71 log2 enrichment (interaction score)
PUM1 PUF domain R1-KVE
  binding signal: 3.9 log2 enrichment (interaction score)
PUM1 PUF domain R1-VWK
  binding signal: 3.24 log2 enrichment (interaction score)
PUM1 PUF domain R1-NIS
  binding signal: 6.67 log2 enrichment (interaction score)

## GGCUAGAACUAGUGGAUCCCCCGGCGCCCGGCGGCUCGAGCCCGGGUAAGUGUUAAUAGUCUGCAUGCCGCCGGGCGCCAUGCCUGCAGGUCGACUCUAGAAAACAUG
PUM1 PUF domain R5-KGG
  binding signal: 2.27 log2 enrichment (interaction score)

## GGCUAGAACUAGUGGAUCCCCCGGCGCCCGGCGGCUCGAGCCCGGGUAAGUGUAAAUAGUCUGCAUGCCGCCGGGCGCCAUGCCUGCAGGUCGACUCUAGAAAACAUG
PUM1 PUF domain R8-RFN
  binding signal: 2.38 log2 enrichment (interaction score)

## GGCUAGAACUAGUGGAUCCCCCGGCGCCCGGCGGCUCGAGCCCGGGUAAGUGUAUAUAGUCUGCAUGCCGCCGGGCGCCAUGCCUGCAGGUCGACUCUAGAAAACAUG
PUM1 PUF domain R4-NFQ
  binding signal: 2.34 log2 enrichment (interaction score)

## GGCUAGAACUAGUGGAUCCCCCGGCGCCCGGCGGCUCGAGCCCGGGUAAGUGUAAUUAGUCUGCAUGCCGCCGGGCGCCAUGCCUGCAGGUCGACUCUAGAAAACAUG
PUM1 PUF domain R3-FFA
  binding signal: 4.46 log2 enrichment (interaction score)

## GGCUAGAACUAGUGGAUCCCCCGGCGCCCGGCGGCUCGAGCCCGGGUAAGUGUAAGUAGUCUGCAUGCCGCCGGGCGCCAUGCCUGCAGGUCGACUCUAGAAAACAUG
PUM1 PUF domain R3-FFA
  binding signal: 8.18 log2 enrichment (interaction score)
PUM1 PUF domain R3-LRM
  binding signal: 3.32 log2 enrichment (interaction score)
